This is a sample that favours compounds with a hit; in the whole collection about 1.3% have one here.
eIF4E 4G PPI: eIF4E/eIF4G interaction inhibition in translation initiation; inhibition, % at 21.7 µM; TR-FRET eIF4E-eIF4GI(517-606) binding, 2 h; P63073+Q04637; actives 0.37% (n = 220,000);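 also: 0% = full FRET control wells and 100% = background wells lacking eIF4GI fragment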
14-3-3 Bad inh: disrupts binding of bovine 14-3-3 zeta to phospho-Bad peptide; P63103; TR-FRET 14-3-3zeta/Dy647-pBad peptide displacement, 1 h; inhibition, % at 21.7 µM; actives 0.71% (n = 220,000); AID 781;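 active = inhibition above about 70%, limit read from the data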;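 also: 0% = full 14-3-3 plus peptide FRET controls and 100% = background without 14-3-3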
Target sequence (P63103 whole entry, looked up): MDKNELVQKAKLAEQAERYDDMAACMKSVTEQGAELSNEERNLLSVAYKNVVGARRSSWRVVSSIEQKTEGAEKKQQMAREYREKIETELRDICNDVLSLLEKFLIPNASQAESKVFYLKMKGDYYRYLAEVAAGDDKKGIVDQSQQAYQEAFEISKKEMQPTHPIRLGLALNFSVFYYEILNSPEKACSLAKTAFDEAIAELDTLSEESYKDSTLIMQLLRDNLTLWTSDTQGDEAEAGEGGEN
NCF1 inh: inhibitors of human p47phox binding. inhibition, % at 24.7 µM. actives 0.53% (n = 220,000). P14598. p47phox/p22phox peptide binding, fluorescence polarization, 2 h;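 also: 0% = p47phox with labelled peptide and 100% = labelled peptide alone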
SUMO HTRF inh: blocks human SUMOylation mediated by UBC9. P63279. HTRF SUMOylation assay, SAE1/SAE2 + UBC9, in vitro. inhibition, % at 35 µM. actives 0.36% (n = 290,000); in the data active = inhibition above about 50%, passing the limit was not always enough
Target sequence (P63279 whole entry, looked up): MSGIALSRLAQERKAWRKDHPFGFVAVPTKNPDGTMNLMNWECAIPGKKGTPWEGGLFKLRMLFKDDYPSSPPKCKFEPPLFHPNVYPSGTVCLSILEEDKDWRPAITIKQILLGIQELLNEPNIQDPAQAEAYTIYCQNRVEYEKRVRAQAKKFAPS
Starred values were filed as active, the others as inactive; [ ] = dose if it differs, or a comment.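 The calls were made as follows, unless noted: active = inhibition above about 30% (limit read from the data); inactive = the rest.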

Cc1cccc(C(=O)Nc2ccc3ccccc3c2)c1 was read as SUMO HTRF inh -21.6.
CCOc1ccc(N(CC(=O)N2CCN(c3ccccc3)CC2)S(=O)(=O)c2c(C)noc2C)cc1 was read as eIF4E 4G PPI 0.1, 14-3-3 Bad inh 4.2, NCF1 inh 42.8* and SUMO HTRF inh 5.3.
Screening CC1(OC(=O)C2CCCC2)C(=O)C=C2C=C(c3ccsc3)N(CCCCO)C=C2C1=O (configuration not stated) returned eIF4E 4G PPI -5.4, 14-3-3 Bad inh -6.1, NCF1 inh 30.2* and SUMO HTRF inh 12.7.
Oc1cccc(Nc2nc(O)c(/C=C3\C=Nc4ccccc43)s2)c1 was read as eIF4E 4G PPI 1.3, 14-3-3 Bad inh 73.1*, NCF1 inh -131.7 and SUMO HTRF inh 2.0.
`O=C(O)COc1ccccc1/C=N/NC(=O)CSc1nc2ccccc2c(=O)n1-c1ccccc1` gave eIF4E 4G PPI -2.0, 14-3-3 Bad inh 1.3, NCF1 inh -5.2 and SUMO HTRF inh -21.5.
`CC1CCN(C(=O)c2ccc(CNc3c(N4CCCC4)c(=O)c3=O)cc2)CC1` gave eIF4E 4G PPI -8.2, 14-3-3 Bad inh 3.8, NCF1 inh 2.9 and SUMO HTRF inh 8.3.
`Cc1ccc(C2CC(C(F)F)n3ncc(C(=O)Nc4c(C)nn(Cc5c(F)cccc5Cl)c4C)c3N2)cc1` (configuration not stated) gave eIF4E 4G PPI 3.1, 14-3-3 Bad inh -6.0, NCF1 inh -14.2 and SUMO HTRF inh -27.3.
`O=C(O)[C@H](Cc1ccccc1)NC(=O)C(c1ccccc1)(c1ccccc1)c1ccccc1` gave eIF4E 4G PPI -1.2, 14-3-3 Bad inh 88.5*, NCF1 inh -1.8 and SUMO HTRF inh 6.4.
CCOC(=O)CSc1nnc(NC(=O)c2cc([N+](=O)[O-])cc([N+](=O)[O-])c2)s1 was read as eIF4E 4G PPI -3.5, 14-3-3 Bad inh 10.5, NCF1 inh 36.0* and SUMO HTRF inh 22.4.
`Cc1ccc(C)c(N(C(=O)Cn2nnc(-c3cccs3)n2)C(C(=O)NC2CCCC2)c2ccncc2)c1` (configuration not stated) gave eIF4E 4G PPI 2.8, 14-3-3 Bad inh -6.3, NCF1 inh 0.4 and SUMO HTRF inh -7.7.
`Cc1cccc(N2CCN(C(=S)Nc3ccc4nc(N5CCN(C)CC5)cc(C)c4c3)CC2)c1C` gave eIF4E 4G PPI -9.6, 14-3-3 Bad inh 44.9, NCF1 inh 44.3* and SUMO HTRF inh -14.6.
Cc1ccc2oc(=O)c3cc(C(=O)N4CCN(C)CC4)sc3c2c1 was read as eIF4E 4G PPI 1.5, 14-3-3 Bad inh 3.6, NCF1 inh 0.3 and SUMO HTRF inh 10.7.
For COc1ccc(CN2CCN(C(=O)c3ccco3)CC2)cc1OCc1ccccc1 the results were eIF4E 4G PPI -4.2, 14-3-3 Bad inh 83.8*, NCF1 inh -3.2 and SUMO HTRF inh 2.2.
O=C(O)[C@@H](c1ccccc1)N1Cc2ccccc2C1=O was read as eIF4E 4G PPI 90.2*, 14-3-3 Bad inh 91.6*, NCF1 inh -5.8 and SUMO HTRF inh 33.8.
O=C(CN1CCC(NC(=O)c2ccccc2)CC1)NCc1ccccc1F was read as eIF4E 4G PPI -3.8, 14-3-3 Bad inh -4.6, NCF1 inh -11.8 and SUMO HTRF inh -4.4.
For COc1ccc(/C=N/NS(=O)(=O)c2ccccc2)cc1OS(=O)(=O)c1ccc(C)cc1 the results were eIF4E 4G PPI -4.3, 14-3-3 Bad inh -25.5, NCF1 inh -9.0 and SUMO HTRF inh -11.3.
Screening CNC(=S)NNC(=O)c1ccccc1F returned eIF4E 4G PPI -0.8, 14-3-3 Bad inh -9.5, NCF1 inh -6.0 and SUMO HTRF inh -2.9.
Cc1ccc(C)c(NC(=O)CNS(=O)(=O)c2ccccc2)c1 was read as eIF4E 4G PPI 3.5, 14-3-3 Bad inh -6.7, NCF1 inh -13.5 and SUMO HTRF inh 8.7.
For CCCCN(C)C1=CC2=CC(=C(C#N)C#N)CCC2CC1 (configuration not stated) the results were eIF4E 4G PPI 4.0, 14-3-3 Bad inh -17.8, NCF1 inh 3.2 and SUMO HTRF inh 10.4.
For CC(=O)Nc1ccc2nc3ccccc3nc2c1 the results were eIF4E 4G PPI -1.4, 14-3-3 Bad inh -1.4, NCF1 inh -19.7 and SUMO HTRF inh 92.4*.
For Cc1nc(NC(=O)c2ccccc2)sc1-c1csc(Nc2ccc(Cl)cc2Cl)n1 the results were eIF4E 4G PPI -20.5, 14-3-3 Bad inh 76.1*[fluorescence artefact?], NCF1 inh -21.7 and SUMO HTRF inh 1.9.
For O=C(c1c[nH]c2ccc(S(=O)(=O)N3CCOCC3)cc2c1=O)N1CCCC1 the results were eIF4E 4G PPI 3.4, 14-3-3 Bad inh -1.8, NCF1 inh 2.7 and SUMO HTRF inh 11.8.
O=C(C1CCCN(Cc2ccccc2)C1)N1CCc2ccccc2C1 (configuration not stated) was read as eIF4E 4G PPI 1.1, 14-3-3 Bad inh 78.0*, NCF1 inh -6.6 and SUMO HTRF inh 12.6.

Screening results as filed in PubChem.
